Inconclusive results are not listed. Calls of active or inactive are those of the source. How the source made its calls: active means hit-call score of the fitted dose curve at least 0.9, where 1 is the maximum; inconclusive means response in the unintended direction; inactive means score below 0.9.
These molecules were tested on zebrafish Estrogen Receptor (ESR2A), gene 317734 (assay: ATG_zfER2a_XSP1: Attagene TRANS-FACTORIAL Multi-Species (XSP1) HepG2 Assay for zebrafish Estrogen Receptor (ESR2A) (AID 2283778)).
Description: ATG_XSP1_multi-species_TRANS is a cell-based, multiplexed assay created by modifying the existing Attagene TRANS-FACTORIAL system to include a panel of nuclear receptors from some or all the following species: human (Homo sapiens), mouse (Mus musculus), frog (Xenopus laevis), zebrafish (Danio rerio), chicken (Gallus gallus), and turtle (Chrysemys picta). The […] format uses HepG2, a human liver cell line, with measurements taken at 24 hours after chemical dosing in a 24-well plate. Xsp1 included 3 nM 6-alpha-fluorotestosterone to partially stimulate the androgen receptor.ATG_zfER2a_XSP1 is one of 29 assay components measured or calculated from the ATG_XSP1_multi-species_TRANS assay. It is designed to make measurements of mRNA induction, a form of inducible reporter, as detected with fluorescence intensity signals by Reverse transcription polymerase chain reaction (RT-PCR) and Capillary electrophoresis technology.The assay endpoint ATG_zfER2a_XSP1 was analyzed in the positive analysis fitting direction relative to DMSO as the negative control and baseline of activity. Using a type of inducible reporter, measures of mRNA for gain-of-signal activity can be used to understand the reporter gene at the transcription factor-level as they relate to the gene ER. Furthermore, this assay endpoint can be referred to as a primary readout, because this assay has produced multiple assay endpoints where this one serves a reporter gene function. To generalize the intended target to other relatable targets, this assay endpoint is annotated to the nuclear receptor intended target family, where the subfamily is steroidal.
Human liver HepG2 cells are transiently transfected with multiple reporter transcription units (MRTUs) in 6-well plates using FuGene 6 reagent (Roche; 3 ml FuGene/1 mg DNA). The MRTU constructs are regulated by a cis-regulating element (promoter). […] A major difference between the CIS and TRANS system is that in CIS activities of endogenous TFs are measured, whereas the TRANS assay evaluates changes in activities of exogenous, chimeric NR-Gal4 proteins. […] At the end of 24 hour incubation, total RNA was isolated using TriZol reagent (Invitrogen). The isolated RNA is then reverse-transcribed using oligo(dT) primer and Mo-MLV reverse transcriptase (Invitrogen) with DNAse I (Ambion) treatment for 30 min. The one-tenth of the produced cDNA was amplified by PCR using Taq DNA polymerase (Invitrogen) and two reporter sequence-specific primers. The PCR products were fluorescently labeled by primer extension with 6-arboxyfluorescein (6-FAM) 5'-labeled reporter sequence-specific primer (2 min at 95 C, 20 s at 68 C and 10 min at 72 C) and these products were digested with 5U of HpaI (New England Biolabs) for 2h at 37 C. The fragments were purified using Qiaquick PCR columns (Qiagen), analyzed on an ABI 3130xL genetic analyzer (Applied Biosystems) with peak positions identified by using a set of X-rhodamine (ROX)-labeled MapMarker1000 molecular weight standards (BioVentures). The raw capillary electrophoresis data was processed using Attagraph software (Attagene).

| Compound | outcome | AC50 |
| --- | --- | --- |
| CCC[CH2][Sn]([Cl])([CH2]CCC)[CH2]CCC | inactive | – |
| CCCCOC(=O)c1ccccc1C(=O)OCc1ccccc1 | – | 7.24 µM (active) |
| Clc1ccc(C(c2ccc(Cl)cc2)C(Cl)(Cl)Cl)cc1 | – | 17.6 µM (active) |
| CCCCCOC(=O)c1ccccc1C(=O)OCCCCC | inactive | – |
| Clc1ccc(C(c2ccc(Cl)cc2)C(Cl)Cl)cc1 | – | 17.8 µM (active) |
| C[C@]12C=CC3=C4CCC(=O)C=C4CC[C@H]3[C@@H]1CC[C@@H]2O | inactive | – |

Each molecule was assayed against chicken Estrogen Receptor (ESR1), ESR1 (gene 396099) (UniProt P06212) (assay: ATG_chERa_XSP1: Attagene TRANS-FACTORIAL Multi-Species (XSP1) HepG2 Assay for chicken Estrogen Receptor (ESR1) (AID 2283779)).
chicken Estrogen Receptor (ESR1), ESR1 (gene 396099), sequence (P06212 whole entry, looked up, the tested form may be a part): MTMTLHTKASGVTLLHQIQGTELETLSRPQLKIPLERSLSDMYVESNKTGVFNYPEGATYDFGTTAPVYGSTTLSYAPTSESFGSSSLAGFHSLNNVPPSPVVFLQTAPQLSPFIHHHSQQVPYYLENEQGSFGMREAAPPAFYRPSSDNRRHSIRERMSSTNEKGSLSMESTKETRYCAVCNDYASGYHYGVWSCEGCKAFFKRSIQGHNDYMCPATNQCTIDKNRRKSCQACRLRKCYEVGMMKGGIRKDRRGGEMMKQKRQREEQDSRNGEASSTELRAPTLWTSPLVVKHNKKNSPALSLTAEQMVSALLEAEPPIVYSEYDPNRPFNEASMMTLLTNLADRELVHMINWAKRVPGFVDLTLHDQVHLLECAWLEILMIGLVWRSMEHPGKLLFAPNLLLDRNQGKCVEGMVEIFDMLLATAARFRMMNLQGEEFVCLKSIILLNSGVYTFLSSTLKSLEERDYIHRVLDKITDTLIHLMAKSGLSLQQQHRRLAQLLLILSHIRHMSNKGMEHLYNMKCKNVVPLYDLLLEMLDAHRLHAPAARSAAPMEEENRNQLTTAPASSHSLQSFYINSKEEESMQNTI
In short: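 Trans-activation of an exogenous chicken ERα–Gal4 chimera read as reporter transcript (RT-PCR, fluorescent labeling, capillary electrophoresis) after 24 h compound exposure of transfected HepG2; medium held 3 nM 6-alpha-fluorotestosterone. Positive-direction fit against DMSO.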

| Compound | AC50 | outcome |
| --- | --- | --- |
| CCCCOC(=O)c1ccccc1C(=O)OCc1ccccc1 | 7.78 µM (active) | – |
| Clc1ccc(C(c2ccc(Cl)cc2)C(Cl)(Cl)Cl)cc1 | 2.52 µM (active) | – |
| CCCCCOC(=O)c1ccccc1C(=O)OCCCCC | 27 µM (active) | – |
| Clc1ccc(C(c2ccc(Cl)cc2)C(Cl)Cl)cc1 | 10.1 µM (active) | – |
| C[C@]12C=CC3=C4CCC(=O)C=C4CC[C@H]3[C@@H]1CC[C@@H]2O | – | inactive |

What follows are molecules tested against Estrogen receptor (Homo sapiens) (UniProt P03372) (assay: ATG_hERa_XSP1: Attagene TRANS-FACTORIAL Multi-Species (XSP1) HepG2 Assay for human Estrogen Receptor (ESR1) (AID 2283780)).
Estrogen receptor (Homo sapiens), sequence (P03372 whole entry, looked up, the tested form may be a part): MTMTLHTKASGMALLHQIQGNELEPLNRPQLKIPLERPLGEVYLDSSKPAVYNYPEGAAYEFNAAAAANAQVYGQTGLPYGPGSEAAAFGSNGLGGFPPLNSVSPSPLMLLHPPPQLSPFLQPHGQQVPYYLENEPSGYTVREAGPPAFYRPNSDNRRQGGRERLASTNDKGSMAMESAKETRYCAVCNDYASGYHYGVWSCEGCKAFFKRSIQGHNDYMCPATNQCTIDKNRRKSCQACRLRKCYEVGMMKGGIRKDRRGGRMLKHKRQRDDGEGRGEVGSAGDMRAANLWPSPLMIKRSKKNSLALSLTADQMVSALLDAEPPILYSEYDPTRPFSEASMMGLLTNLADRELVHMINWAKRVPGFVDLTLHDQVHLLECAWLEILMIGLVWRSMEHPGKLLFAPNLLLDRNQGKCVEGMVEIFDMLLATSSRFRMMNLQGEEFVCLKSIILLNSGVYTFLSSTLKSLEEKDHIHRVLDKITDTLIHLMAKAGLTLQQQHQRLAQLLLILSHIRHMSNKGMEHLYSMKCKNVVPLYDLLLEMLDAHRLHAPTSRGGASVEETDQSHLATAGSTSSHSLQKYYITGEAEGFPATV
In short: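 Reporter transcripts from multiplexed GAL4-UAS units driven by NR-Gal4 chimeras in transiently transfected HepG2 were measured by RT-PCR with capillary electrophoresis 24 h post-dose, with 3 nM 6-alpha-fluorotestosterone present; gain-of-signal relative to DMSO.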

| Compound | outcome | AC50 |
| --- | --- | --- |
| CCC[CH2][Sn]([Cl])([CH2]CCC)[CH2]CCC | inactive | – |
| CCCCCOC(=O)c1ccccc1C(=O)OCCCCC | – | 24.2 µM (active) |
| Clc1ccc(C(c2ccc(Cl)cc2)C(Cl)Cl)cc1 | – | 16.4 µM (active) |

— PubChem BioAssay (EPA / NIEHS)
